Measured values from the OligoGym collection.

Target: REPS2
Assay: pooled miR-30 sensor sort-seq; sequence = guide strand
Settings: shRNA
Note: reference of the scale not given here.

Sequence | sensor-assay potency score (higher = more potent)
TTCTTTGACATCATAAAGCGAG | -0.889
TAAATATGGAATCTGAACCTTA | -0.238
TCGTTCTTGATGAACCTCCTTG | -0.785
TTGACATAGTACTCGCGCTGTT | -0.809
ATTGACATAGTACTCGCGCTGT | 0.431
TGTTCTTCTGTTATCCTCCAGG | -0.549
TTATCCTCATCGTCCATTCTTT | -0.725

Target: RERG
Assay: as above
Settings: shRNA

Sequence | sensor-assay potency score (higher = more potent)
TTTGATCTCATCTAGGATGTTC | 0.194
AACAACTTCATCATCGATGGTT | -0.0718
TAATTTTTCTTACTGTACCTGG | 0.0466
TTGACATGCGTGGTGGAGCTGC | -0.453
TAGAGTTCCTTCTATTTCCTGT | 0.463
TTTGTTTCCAACCAAGATGAGA | -1.39
TAATTCTACATCTTCTACTAGC | -0.25
TTAATTTGCTTGTCTTTTGGAC | -0.0136
TCTTCTGTGCTAACCTGCCTGG | -0.541
TTAGACACATTTATTCAGCTGT | 0.3
TTGCCCTGCACCATCCTCCGGC | -0.458
TTCTACATCTTCTACTAGCATT | -1.27

Target: REST
Assay: as above
Settings: shRNA

Sequence | sensor-assay potency score (higher = more potent)
TATCTGAACAGGCTCCTTCTGG | -0.749
TTCAATAAGGACTTGCTCCTTC | 0.499
TTGGTCTTCGAGCTCTTGCCTT | -0.836
TTTCACTTTTGAGACATCCATT | -1.15
TAGATTTGAAGTGATACTGTAG | 0.294
TTCATCTTCATCAATTTCCTGA | 0.487
TTTCTTAGCACTGTGAACTCTG | 0.443
TTTGCTGTAATCTTTTCCCTTT | -0.0854
TATCTTAACAGGTTCCTTCTGG | 0.123
TTGAACTGTAAATATCTGGAGC | -0.111
TACACTTGTAGACTCGCTCATT | -0.726
TATTTGAACTGTAAATATCTGG | -0.000404

Target: RET
Assay: as above
Settings: shRNA

Sequence | sensor-assay potency score (higher = more potent)
TACAATTTGATGACATGTGGGT | 0.209
TTTAACTGGAATCCGACCCTGG | 0.235
TTCCGGTTGAGAACCAGCCTAT | -0.898
TTGTCTGGCCTCTCCATCCGGT | -0.338
TTGAACTCCACCACGGCGCTGG | 0.715
TTAAGCATATCTGAAAACCAAA | -1.63
TCGTCGTACACGGTCACCGGGA | -0.762
TAGAGTTTGTTTTCAATCCATG | -0.723
TTGGATATCTTGGAAACCCAGT | -0.723
